Source: PubChem
Hits are enriched below; roughly 27% of the tested compounds scored in any of these assays.
CYP2C9 inh – human CYP2C9 inhibition; P11712; CYP2C9 Supersomes, luciferin-H conversion, luminescence; inhibition, % at 5 µM; 96,000 tested, 20% active;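 active = blocking of liver enzyme CYP2C9 beyond about 50% at 5 µM, limit read from the data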
Cav3 T inh – blocks human Cav3.2 T-type calcium channel. O95180. Cav3.2-expressing cells, Fluo-4 calcium fluorescence FDSS; active compounds read low. B-score at 10 µM. 100,000 tested, 4% active. AID 449739;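 active = single-dose well whose peak fluorescence ratio is a statistical outlier from its plate by either plate-standardised score or position-corrected B-score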
CYP2C9 activ – activators of human CYP2C9; P11712; AID 1024; recombinant CYP2C9, luciferin-H conversion, luminescence; active compounds read high; factor 1 = untreated enzyme, 0 = blocked; activation factor at 5 µM; 96,000 tested, 1.4% active;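 active = activation factor of 2 or more for CYP2C9 at a 5 µM dose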;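 also: 0 = sulfaphenazole-blocked wells and 1 = vehicle-only wells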
CYP2C19 activ – activators of human cytochrome P450 2C19; activation factor at 5 µM; P33261; recombinant CYP2C19, luciferin-H EGE luminescence; active compounds read high; 0 = fully inhibited enzyme, 1 = untreated enzyme; 96,000 tested, under 10 active; AID 1025;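 active = activation factor of at least 2 at 5 µM in the primary screen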;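 also: 0 = wells with 2.5 mM tranylcypromine and 1 = vehicle-only wells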
CYP2C19 inh – blocks human cytochrome P450 2C19 | P33261 | CYP2C19 Supersomes, luciferin-H EGE luminescence, 30 min | inhibition, % at 5 µM | 96,000 tested, 21% active | AID 778;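 active = CYP2C19 inhibition above a set limit at 5 µM in the primary screen, cut at about 50% in these data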;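 also: plate controls were negative control wells for no effect and 2.5 mM tranylcypromine positive control for full effect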
* hit, by the source's call; nt = not tested or not shown.

SMILES	CYP2C9 inh	Cav3 T inh	CYP2C9 activ	CYP2C19 activ	CYP2C19 inh
COCCNC(C(=O)Nc1cc(Cl)cc(Cl)c1)c1ccccc1 (centres undefined)	70*	-5.2*	0.3	0.5	54*
COc1cc(NC(=O)C(C)C)ccc1NC(=O)c1ccco1	64*	-1.3	0.4	0.9	14
COc1ccc(C)cc1NC(=O)COC(=O)c1c(C)noc1C	27	0.58	0.7	0.7	31
O=C1c2ccccc2C(=O)N1Cc1nc(-c2ccncc2)no1	84*	0.075	0.2	0.1	92*
Cc1ccc(S(=O)(=O)NCCNC(=O)c2ccccc2)cc1	-29	0.39	1.3	0.5	48
Cc1ccc(C(=O)NCCc2csc(-c3cccnc3)n2)cc1	63*	0.24	0.4	0.5	47
Cc1ccc(S(=O)(=O)N2CCC(=O)N(CCOCc3ccccc3)CC2)cc1	nt	0.4	nt	nt	nt
CCN(CC)CCNC(=O)C12CC3CC(C)(CC(C)(C3)C1)C2	4	0.6	1	1	1
Cc1c(OCc2nn[nH]n2)ccc2c3c(c(=O)oc12)CCCC3	94*	3	0.1	0.3	67*
Cc1ccnc(NS(=O)(=O)c2ccc(NC(=O)C34CC5CC(CC(C5)C3)C4)cc2)n1	12	0.34	0.9	1	-4
Cc1ccc(-c2cnc(-c3ccncc3)o2)cc1	64*	0.046	0.4	0	98*
O=C(NCc1ccccc1)N1CCN(c2ccccc2F)CC1	14	-0.88	0.9	0.4	62*
COc1cc(CC(=O)OCC(=O)c2ccc3c(c2)OCCO3)cc(OC)c1OC	20	-0.26	0.8	0.9	5
COc1cc(OC)cc(C(=O)NC(=S)Nc2ccc3c4c(cccc24)CC3)c1	6	-0.035	0.9	1.1	-10
Cc1ccc(NC(=O)/C(=C\c2ccc3c(c2)OCO3)NC(=O)c2ccco2)cc1	84*	0.62	0.2	0.9	10
CCC1CCCCN1C(=O)Cn1c(=O)oc2ccccc21 (centres undefined)	12	-0.38	0.9	0.2	83*
CC1CCCN(CC(=O)Nc2ccc(S(=O)(=O)N3CCCCC3)cc2)C1 (centres undefined)	nt	0.46	nt	nt	nt
C#Cc1ccc([C@@H]2C=C(C(=O)N3CCN(Cc4ccccc4)CC3)O[C@H](OCCCCO)C2)cc1	nt	-0.68	nt	nt	nt
CCOC(=O)c1cccc(NS(=O)(=O)c2c(C)[nH]c(=O)[nH]c2=O)c1	20	0.82	0.8	0.9	9
CN1CCN(c2ccc(C(=O)c3ccc(F)cc3)cc2)CC1	6	0.68	0.9	0.5	52*
CCC(=O)c1ccc(N2CCCCCC2)c(F)c1	52*	-0.38	0.5	0.3	68*
O=C1OCCC1Sc1nnc(-c2ccc(Br)cc2)o1 (centres undefined)	5	-0.098	1	0.4	62*
CCOc1ccc(NC(=O)CNc2ccc(C)cc2Cl)cc1	33	-3.2	0.7	0.2	78*
COc1ccc(N(Cc2ccccc2)C(=O)CSc2nnc(Cn3nnc4ccccc43)o2)cc1	74*	-5.8*	0.3	0.6	42
CCOC(=O)C1CCN(Cc2nc3ccc(Cl)cc3n2CCO)CC1	6	0.53	0.9	0.7	26
SMILES	CYP2C9 inh	Cav3 T inh	CYP2C9 activ	CYP2C19 activ	CYP2C19 inh
COc1ccc(C)cc1NC(=O)c1ccc2c(c1)OCO2	-76	-1.8	1.8	0.1	86*
COc1ccc(Cl)cc1NS(=O)(=O)c1cc(Cl)ccc1OC	11	-0.32	0.9	1.1	-6
COCCn1c(SCC(=O)c2[nH]c(C)c(C(C)=O)c2C)nc2ccccc21	78*	0.68	0.2	0.1	95*
O=[N+]([O-])c1cc(Br)c(O)c(/C=N/Nc2nnnn2-c2cccc3ccccc23)c1	100*	-9.3*	0	0.1	91*
O=C(NCc1ccco1)C1(c2ccc(Br)cc2)CCCC1	70*	-2	0.3	0.7	31
Cn1c2ccccc2c2cc(C(=O)OCC(=O)N3CC(=O)Nc4ccccc43)sc21	-104	-1.1	2*	0.1	86*
Cc1cc(=O)oc2cc(OCC(O)CN3CCN(c4ccccc4)CC3)ccc12 (centres undefined)	5	nt	0.9	0.9	13
Cc1ccc(CCNC(=O)c2ccc(CS(=O)(=O)Cc3ccccc3F)o2)cc1	98*	-0.38	0	0.2	75*
CCn1c(C)c(/C=N/Nc2nc3ccccc3s2)c2ccccc21	4	-0.011	1	0.8	17
C=CCNC(=O)CC(=O)N/N=C/c1ccc(C(=O)OC)cc1	-5	0.58	1.1	1	-4
COc1ccc2c(c1)sc1nc(-c3ccccc3)cn12	92*	-2.2	0.1	0.2	82*
O=C(NCCN1CCOCC1)Nc1ccc(Cl)cc1Cl	-6	0.77	1.1	0.9	6
COc1ccc(NS(=O)(=O)c2ccc3c(c2)oc(=O)n3C)c(OC)c1	30	-0.82	0.7	0	96*
COc1cc(Cn2c(=O)oc3ccc(C)cc32)ccc1OC(C)C	nt	-3.5	nt	nt	nt
COc1ccc(Cl)cc1NC(=O)CN(C)C1CCCCC1	-129	-1.4	2.3*	0.1	86*
COc1cc2c(cc1OC)CN(C(=O)CC1CC3CCC1C3)CC2 (centres undefined)	10	0.89	0.9	0.8	20
Cn1c(/C=N/NC(=O)c2ccccc2)nc2ccccc21	34	-1.5	0.7	0.9	10
Cc1csc(NC(=O)CSc2nnc(-c3ccncc3)o2)n1	29	0.069	0.7	0.5	55*
CN(C)C(=O)N1CCC(C(=O)NCc2ccccc2Cl)CC1	-38	-1.4	1.4	0.9	6
[O-][n+]1onc2c3ccnnc3ccc21	-5	-0.03	1	1.1	-9
CCOc1ccc(Br)cc1S(=O)(=O)Nc1ccccc1N1CCOCC1	55*	-3.7	0.4	0.2	78*
CCN(CCCNC(=O)CN1C(=O)COc2ccccc21)c1cccc(C)c1	67*	-2.2	0.3	0.2	82*
CCCn1c(N2CCN(CC(=O)c3c(C)n(C)c4ccccc34)CC2)nc2c1c(=O)[nH]c(=O)n2C	20	3.1*	0.8	0.8	22
O=S(=O)(Nc1ncccc1O)c1ccc(Cl)cc1	18	0.43	0.8	0.1	86*
CCC(=C(c1ccc(OC)cc1)c1ccc(OC)cc1)c1cn(CC(O)CN2CCN(C)CC2)c2ccccc12 (centres undefined)	70*	nt	0.3	0.9	7
CCCCn1c(=O)c2c(c3ccccc31)OCC(=O)N2	-12	nt	1.1	0.9	6
